# The full data set covers some 7,900 targets. This sample favours those with a hit. About 0.6% of all pairs of compound and target were hits. Unmarked numbers belong to inactive results.
# Key:
# Experiment in all cases: log2 fold change, soluble protein after heating vs DMSO (PISA); higher = thermal stabilisation; K562 cells, 10 uM, 30 min; active = over 0.2 and 3.5 SD of the protein, either way, in both replicates (recomputed)
# [1] = compound: C1COCCN1CCN2C3=CC=CC=C3N=C2NC(=O)C4=CC(=CC=C4)[N+](=O)[O-] [IRAK-1-4 Inhibitor I]
# Method in brief: (§1)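 Soluble protein was quantified by TMTpro 16plex LC-MS/MS after channel sums were equalised. It was obtained as the supernatant after 21,000xg for 90 min from pooled aliquots of K562 cells (2×10^6 cells/mL, 10 μM compound, 30 min) heated for 3 min across 48°C-58°C and extracted in PBS with 0.5% NP-40 at 4°C. Thermal stability values are relative to control samples and come from duplicates. They are given as log2 fold changes.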
# [2] = compound: C=CC(=O)N1CCC[C@@H](n2nc(-c3ccc(Oc4ccccc4)cc3)c3c(N)ncnc32)C1 [ibrutinib]
# Method in brief: as §1
# [3] = compound: CC(=O)c1cnc2ccc(-c3cc(Cl)c(O)c(Cl)c3)nc2c1N[C@H]1CC[C@H](CN(C)C)CC1
# Method in brief: as §1
# [4] = compound: CC(C)(C)Cn1c(N)nc2ccc(-c3[nH]c(C(C)(C)C)nc3-c3ccc(F)cc3)nc21 [ralimetinib]
# Method in brief: as §1
# [5] = compound: CC(C)(O)CC(=O)NCCn1ccc2ncnc(Nc3ccc(Oc4cccc(C(F)(F)F)c4)c(Cl)c3)c21
# Method in brief: as §1
# [6] = compound: CC(C)C1=C2N=C(C=C(N2N=C1)NCC3=CC=CC=C3)NCCCCCCN
# Method in brief: as §1
# [7] = compound: CC(C)C[C@@H](C=O)NC(=O)[C@H](CC(C)C)NC(=O)[C@H](CC(C)C)NC(=O)OCc1ccccc1
# Method in brief: as §1
# [8] = compound: CC(C)N(C[C@H]1O[C@@H](n2cnc3c(N)ncnc32)[C@H](O)[C@@H]1O)[C@H]1C[C@@H](CCc2nc3cc(C(C)(C)C)ccc3[nH]2)C1 [pinometostat]
# Method in brief: as §1
# [9] = compound: CC1=C(C(CC(=O)N1)C2=CC=C(C=C2)C(F)(F)F)C(=O)NC3=C(C=C4C(=C3)C=NN4)F
# Method in brief: as §1
# [10] = compound: CC1=C(C2=C(C=C1)C(=O)C3=CC=CC=C3N2CCCN)C
# Method in brief: as §1
# [11] = compound: CC1=C(C=C(C=C1)NC(=O)C2=CC(=CC=C2)C(C)(C)C#N)NC3=CC4=C(C=C3)N=CN(C4=O)C
# Method in brief: as §1
# [12] = compound: CC1=C(C=C(C=C1)NC(=O)C2=CC(=CC=C2)N(C)C)NC(=O)C3=CC=C(C=C3)O
# Method in brief: as §1
# [13] = compound: CC1=CC=C(C=C1)SC2=C3C=C(SC3=CN=C2)C(=O)N
# Method in brief: as §1
# [14] = compound: CC1=NC(=CC=C1)C2=C(N=C(N2)C(C)(C)C)C3=CC4=NC=CN=C4C=C3
# Method in brief: as §1
# [15] = compound: CCCCN(Cc1ccc(C(=O)NO)cc1)C(=O)Nc1ccccc1 [Nexturastat A]
# Method in brief: as §1
# [16] = compound: CCCS(=O)(=O)Nc1ccc(F)c(C(=O)c2c[nH]c3ncc(-c4ccc(Cl)cc4)cc23)c1F [vemurafenib]
# Method in brief: as §1
# [17] = compound: CCCS(=O)(=O)Nc1ccc(F)c(C(=O)c2c[nH]c3ncc(Cl)cc23)c1F
# Method in brief: as §1
# [18] = compound: CCCc1cc(C)[nH]c(=O)c1CNC(=O)c1cc(-c2ccnc(N3CCN(C)CC3)c2)cc2c1cnn2C(C)C
# Method in brief: as §1
# [19] = compound: CCN(CC)Cc1ccc2cc(COC(=O)Nc3ccc(C(=O)NO)cc3)ccc2c1 [givinostat]
# Method in brief: as §1
# [20] = compound: CCN(CCCOc1ccc2c(Nc3cc(CC(=O)Nc4cccc(F)c4)[nH]n3)ncnc2c1)CCOP(=O)(O)O [barasertib]
# Method in brief: as §1
# Chain of UniProt O15198 (O15198 whole entry, looked up): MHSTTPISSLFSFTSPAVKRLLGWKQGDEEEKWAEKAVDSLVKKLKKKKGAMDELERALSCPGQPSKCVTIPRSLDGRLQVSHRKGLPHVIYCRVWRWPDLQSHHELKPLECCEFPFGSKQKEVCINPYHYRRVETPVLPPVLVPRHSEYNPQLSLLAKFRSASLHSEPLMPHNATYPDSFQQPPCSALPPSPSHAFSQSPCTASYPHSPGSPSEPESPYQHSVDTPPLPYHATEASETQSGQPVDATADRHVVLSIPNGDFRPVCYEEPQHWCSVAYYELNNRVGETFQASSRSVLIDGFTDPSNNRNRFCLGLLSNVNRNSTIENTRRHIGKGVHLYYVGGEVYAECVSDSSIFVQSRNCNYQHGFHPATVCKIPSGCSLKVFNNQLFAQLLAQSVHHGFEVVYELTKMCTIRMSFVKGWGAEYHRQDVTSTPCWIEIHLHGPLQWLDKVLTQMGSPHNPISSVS
# Chain of UniProt Q9Y5M8 (Q9Y5M8 whole entry, looked up): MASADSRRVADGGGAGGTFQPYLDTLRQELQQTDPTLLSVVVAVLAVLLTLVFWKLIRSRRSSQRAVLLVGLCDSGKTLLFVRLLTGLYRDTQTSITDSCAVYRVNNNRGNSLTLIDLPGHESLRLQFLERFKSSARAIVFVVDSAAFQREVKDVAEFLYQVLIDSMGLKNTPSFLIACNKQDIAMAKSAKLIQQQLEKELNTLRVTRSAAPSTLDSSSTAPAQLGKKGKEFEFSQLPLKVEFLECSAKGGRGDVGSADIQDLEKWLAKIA
# Chain of UniProt P08579 (P08579 whole entry, looked up): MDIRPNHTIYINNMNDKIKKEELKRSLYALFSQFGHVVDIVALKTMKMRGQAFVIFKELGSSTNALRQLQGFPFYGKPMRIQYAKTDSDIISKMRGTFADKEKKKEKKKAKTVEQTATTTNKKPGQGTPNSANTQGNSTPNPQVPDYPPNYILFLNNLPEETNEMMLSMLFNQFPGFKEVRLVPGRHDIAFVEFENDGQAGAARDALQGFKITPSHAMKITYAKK
# Chain of UniProt Q9BTW9 (Q9BTW9 whole entry, looked up): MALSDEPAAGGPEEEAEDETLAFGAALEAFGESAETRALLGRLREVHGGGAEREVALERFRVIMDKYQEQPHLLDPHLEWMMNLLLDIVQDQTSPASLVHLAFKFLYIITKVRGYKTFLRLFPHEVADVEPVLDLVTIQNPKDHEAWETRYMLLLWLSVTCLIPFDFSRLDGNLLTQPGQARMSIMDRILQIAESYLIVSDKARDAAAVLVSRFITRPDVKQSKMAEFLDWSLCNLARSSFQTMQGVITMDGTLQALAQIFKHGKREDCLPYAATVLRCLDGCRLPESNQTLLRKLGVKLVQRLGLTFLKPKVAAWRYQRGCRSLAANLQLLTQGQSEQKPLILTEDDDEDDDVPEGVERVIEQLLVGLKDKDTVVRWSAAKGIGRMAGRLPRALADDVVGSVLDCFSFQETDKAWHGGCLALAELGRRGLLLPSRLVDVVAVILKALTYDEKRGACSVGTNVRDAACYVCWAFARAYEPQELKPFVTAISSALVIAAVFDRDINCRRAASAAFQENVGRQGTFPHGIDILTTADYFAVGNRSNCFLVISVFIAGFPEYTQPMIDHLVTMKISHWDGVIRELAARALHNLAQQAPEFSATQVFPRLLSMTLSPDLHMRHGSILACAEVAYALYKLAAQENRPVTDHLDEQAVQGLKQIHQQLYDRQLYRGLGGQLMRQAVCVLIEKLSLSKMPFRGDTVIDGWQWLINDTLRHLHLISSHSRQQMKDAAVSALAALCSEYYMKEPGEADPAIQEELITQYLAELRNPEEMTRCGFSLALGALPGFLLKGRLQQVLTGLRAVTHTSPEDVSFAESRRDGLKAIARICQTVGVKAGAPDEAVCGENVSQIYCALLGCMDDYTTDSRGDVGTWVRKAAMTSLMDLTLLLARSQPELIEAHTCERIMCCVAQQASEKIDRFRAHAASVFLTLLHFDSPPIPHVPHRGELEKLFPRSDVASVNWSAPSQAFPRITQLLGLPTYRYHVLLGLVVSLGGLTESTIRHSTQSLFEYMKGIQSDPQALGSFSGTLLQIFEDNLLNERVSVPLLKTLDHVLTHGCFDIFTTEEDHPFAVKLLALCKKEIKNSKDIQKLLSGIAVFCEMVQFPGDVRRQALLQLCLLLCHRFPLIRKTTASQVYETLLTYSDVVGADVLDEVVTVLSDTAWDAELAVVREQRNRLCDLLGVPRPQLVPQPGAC
# Chain of UniProt Q13395 (Q13395 whole entry, looked up): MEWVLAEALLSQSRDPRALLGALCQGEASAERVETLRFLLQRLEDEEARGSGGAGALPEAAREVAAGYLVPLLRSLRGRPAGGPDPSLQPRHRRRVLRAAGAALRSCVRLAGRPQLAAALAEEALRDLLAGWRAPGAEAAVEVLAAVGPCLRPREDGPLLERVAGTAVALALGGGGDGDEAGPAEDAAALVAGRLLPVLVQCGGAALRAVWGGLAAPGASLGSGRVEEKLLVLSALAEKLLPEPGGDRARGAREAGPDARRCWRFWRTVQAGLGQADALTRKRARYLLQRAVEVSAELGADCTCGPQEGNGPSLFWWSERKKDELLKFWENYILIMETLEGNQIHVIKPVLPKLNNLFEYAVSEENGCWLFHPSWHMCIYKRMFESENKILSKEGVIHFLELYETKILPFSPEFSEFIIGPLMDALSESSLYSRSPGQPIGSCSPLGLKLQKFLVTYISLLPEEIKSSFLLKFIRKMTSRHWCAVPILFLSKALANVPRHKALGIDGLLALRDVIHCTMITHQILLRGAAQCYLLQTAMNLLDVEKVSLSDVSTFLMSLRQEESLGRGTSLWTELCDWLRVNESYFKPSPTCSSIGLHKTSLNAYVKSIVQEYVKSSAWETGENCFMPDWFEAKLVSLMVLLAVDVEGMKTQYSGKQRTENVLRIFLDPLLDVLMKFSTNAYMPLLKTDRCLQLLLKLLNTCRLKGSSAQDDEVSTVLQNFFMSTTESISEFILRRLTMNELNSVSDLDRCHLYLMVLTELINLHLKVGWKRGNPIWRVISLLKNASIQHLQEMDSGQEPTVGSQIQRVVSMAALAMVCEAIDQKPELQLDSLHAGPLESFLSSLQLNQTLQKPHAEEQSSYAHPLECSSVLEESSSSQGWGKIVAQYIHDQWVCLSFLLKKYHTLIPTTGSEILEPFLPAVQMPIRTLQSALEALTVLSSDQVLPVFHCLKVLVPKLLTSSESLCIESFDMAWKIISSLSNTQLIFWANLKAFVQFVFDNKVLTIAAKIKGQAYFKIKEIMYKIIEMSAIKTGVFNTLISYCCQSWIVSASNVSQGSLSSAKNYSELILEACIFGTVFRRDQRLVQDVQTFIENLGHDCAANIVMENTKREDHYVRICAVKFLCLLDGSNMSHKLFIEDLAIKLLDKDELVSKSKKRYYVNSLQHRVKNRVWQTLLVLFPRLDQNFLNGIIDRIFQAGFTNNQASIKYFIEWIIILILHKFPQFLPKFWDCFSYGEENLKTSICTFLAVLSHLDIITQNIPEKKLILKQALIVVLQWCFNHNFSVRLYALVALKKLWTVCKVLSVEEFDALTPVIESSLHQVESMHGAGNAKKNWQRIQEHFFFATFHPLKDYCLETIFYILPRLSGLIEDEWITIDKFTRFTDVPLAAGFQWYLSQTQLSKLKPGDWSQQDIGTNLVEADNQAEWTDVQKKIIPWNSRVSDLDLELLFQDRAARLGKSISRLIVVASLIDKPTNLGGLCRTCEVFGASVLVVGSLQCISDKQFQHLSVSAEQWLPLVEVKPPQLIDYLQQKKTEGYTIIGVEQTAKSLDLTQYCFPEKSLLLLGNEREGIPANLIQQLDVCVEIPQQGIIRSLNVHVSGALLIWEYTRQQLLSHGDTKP
# Chain of UniProt Q9UKI8 (Q9UKI8 whole entry, looked up): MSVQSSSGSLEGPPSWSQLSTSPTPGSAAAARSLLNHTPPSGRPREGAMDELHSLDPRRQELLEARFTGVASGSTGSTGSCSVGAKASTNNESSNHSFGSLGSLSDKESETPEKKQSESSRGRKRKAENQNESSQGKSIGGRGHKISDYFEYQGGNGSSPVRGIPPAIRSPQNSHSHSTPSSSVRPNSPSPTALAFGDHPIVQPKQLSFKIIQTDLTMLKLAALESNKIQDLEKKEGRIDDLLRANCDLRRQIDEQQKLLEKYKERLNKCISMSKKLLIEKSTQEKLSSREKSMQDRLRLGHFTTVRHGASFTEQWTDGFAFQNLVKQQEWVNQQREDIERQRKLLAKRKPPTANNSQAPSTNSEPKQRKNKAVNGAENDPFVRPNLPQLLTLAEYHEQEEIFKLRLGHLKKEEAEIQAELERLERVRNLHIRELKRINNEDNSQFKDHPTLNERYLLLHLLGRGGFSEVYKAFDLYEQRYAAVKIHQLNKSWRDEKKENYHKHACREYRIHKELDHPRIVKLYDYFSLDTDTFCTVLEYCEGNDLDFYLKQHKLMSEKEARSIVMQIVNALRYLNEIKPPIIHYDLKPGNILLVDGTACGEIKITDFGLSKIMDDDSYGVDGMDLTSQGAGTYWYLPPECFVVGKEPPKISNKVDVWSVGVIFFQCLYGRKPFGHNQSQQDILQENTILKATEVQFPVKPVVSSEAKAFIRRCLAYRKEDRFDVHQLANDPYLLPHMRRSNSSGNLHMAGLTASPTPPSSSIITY
# Chain of UniProt O95926 (O95926 whole entry, looked up): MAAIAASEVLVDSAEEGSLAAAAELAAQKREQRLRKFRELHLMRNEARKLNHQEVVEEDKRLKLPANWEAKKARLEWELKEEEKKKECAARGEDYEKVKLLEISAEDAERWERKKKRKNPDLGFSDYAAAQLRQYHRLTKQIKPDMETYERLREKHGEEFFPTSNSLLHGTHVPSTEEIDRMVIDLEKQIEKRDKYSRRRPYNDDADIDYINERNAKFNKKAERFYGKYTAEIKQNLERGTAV
# Chain of UniProt P55061 (P55061 whole entry, looked up): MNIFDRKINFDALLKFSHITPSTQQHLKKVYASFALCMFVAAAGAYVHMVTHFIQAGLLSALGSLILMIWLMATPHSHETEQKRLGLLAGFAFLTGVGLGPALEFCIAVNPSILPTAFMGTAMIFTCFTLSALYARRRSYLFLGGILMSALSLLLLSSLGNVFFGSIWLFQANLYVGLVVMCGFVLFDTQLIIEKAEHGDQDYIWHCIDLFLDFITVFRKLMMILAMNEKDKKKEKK
Target,log2 fold change [1],log2 fold change [2],log2 fold change [3],log2 fold change [4],log2 fold change [5],log2 fold change [6],log2 fold change [7],log2 fold change [8],log2 fold change [9],log2 fold change [10],log2 fold change [11],log2 fold change [12],log2 fold change [13],log2 fold change [14],log2 fold change [15],log2 fold change [16],log2 fold change [17],log2 fold change [18],log2 fold change [19],log2 fold change [20]
SRPRB (UniProt Q9Y5M8),-0.021,0.004,-0.014,0.034,-0.055,-0.036,-0.051,-0.026,-0.109,0.292 (active),0.096,-0.051,0.025,0.092,-0.035,0.061,0.073,0.035,-0.127,0.027
SNX11 (UniProt Q9Y5W9),0.069,0.13,-0.062,-0.001,0.085,-0.218,0.043,-0.067,0.134,-0.101,-0.008,0.012,-0.003,0.043,0.014,0.043,0.025,0.022,-0.006,0.019
STAT5A (UniProt P42229),-0.116,-0.088,-0.164,0.046,0.019,-0.053,0.006,0.033,-0.002,-0.009,-0.033,-0.113,0.072,0.011,-0.009,0.067,0.067,0.141,0.156,0.096
SMAD9 (UniProt O15198),-0.033,0.007,-0.092,-0.087,-0.022,0.005,0.06,0.024,0.039,0.017,-0.012,0.029,0.005,0.028,0.04,0.122,0.104,-0.032,0.108,0.054
TMBIM6 isoform 2 (UniProt P55061),0.023,0.001,0.004,-0.208,-0.437 (active),-0.521 (active),0.135,0.017,0.003,-0.075,-0.05,0.045,0.04,-0.016,-0.005,-0.121,0.048,0.619,0.072,0.019
TLK1 (UniProt Q9UKI8),0.027,-0.003,-0.089,0.02,-0.032,-0.064,-0.041,-0.041,0.019,0.218 (active),0.062,-0.009,0.018,0.011,0.012,0.008,0.019,-0.053,0.078,0.079
SQSTM1 (UniProt Q13501),-0.006,0.012,-0.298 (active),-0.026,0.058,-0.118,0.039,0.048,0.077,-0.079,0.04,-0.065,-0.054,-0.012,0.102,0.064,0.047,0.103,-0.027,0.032
STK4 (UniProt Q13043),-0.012,-0.078,-0.233 (active),0.002,-0.018,-0.019,0.015,0.008,0.023,0.019,-0.065,0.018,-0.022,0.007,0.004,-0.024,-0.014,0.005,-0.006,0.032
STK25 (UniProt O00506),0.051,-0.067,0,0.015,-0.039,-0.02,0.066,0.034,-0.015,0.08,-0.102,0.014,-0.011,0.029,-0.006,-0.021,0.011,-0.052,0.056,0.025
SLC6A6 (UniProt P31641),-0.025,0.036,-0.045,-0.186,-0.033,0.107,0.101,-0.071,-0.025,-0.181,0.017,0.014,0.011,0.028,-0.062,0.066,-0.01,-0.176,0.014,-0.018
SNRPB2 (UniProt P08579),0.067,0.074,0.089,-0.015,0.037,0.213 (active),0.037,0,-0.012,0.036,-0.016,0.007,-0.026,-0.014,-0.015,-0.036,-0.042,-0.048,-0.051,-0.056
SPTBN4 (UniProt Q9H254),-0.008,0.1,-0.06,-0.032,-0.025,-0.671 (active),-0.07,-0.007,0.024,-0.016,-0.013,-0.037,0.144,0.025,0.039,-0.027,-0.036,-0.12,0.112,-0.013
SYF2 (UniProt O95926),-0.063,0.056,0.411 (active),-0.019,0.049,0.327,0.199,0.072,0.023,0.382 (active),0.03,0.049,-0.063,-0.133,-0.015,-0.071,-0.134,-0.008,0.031,-0.083
TARBP1 (UniProt Q13395),0.062,-0.007,-0.01,0.003,-0.074,-0.066,0.009,0.041,0.04,0.184,0.069,0.001,0.002,-0.01,0.016,0.036,-0.062,-0.067,-0.017,0.023
TBCD (UniProt Q9BTW9),0.019,-0.019,-0.004,0.01,-0.034,-0.083,0.01,-0.061,0.068,-0.086,0.016,0.003,0.025,0.052,-0.051,0.005,0.02,-0.007,0.012,0.019
SPAST (UniProt Q9UBP0),0.054,-0.015,-0.073,0.015,-0.157,-0.063,0.013,0.002,-0.019,0.114,-0.032,-0.05,0.049,0.029,-0.047,0.068,0.021,0.062,0.074,0.045
